The values that follow come from ChEMBL document CHEMBL1157539, “Thousands of chemical starting points for antimalarial lead identification” (Nature, 2010).

Common to all, as to format: functional
The subject of test [1] is Plasmodium falciparum. Description: GSK_TCMDC: Inhibition of Plasmodium falciparum 3D7 in whole red blood cells, using parasite LDH activity as an index of growth. Test compounds present at 2uM.
Test [2] deals with Plasmodium falciparum. Nature of the test: GSK_TCMDC: Inhibition of Plasmodium falciparum Dd2 in whole red blood cells, using parasite LDH activity as an index of growth. Test compounds present at 2uM.
The subject of test [3] is HepG2. Nature of the test: GSK_TCMDC: Percent inhibition of human HepG2 cell line. Test compounds present at 10uM.

The term Inhibition denotes how much of the control response was suppressed. With `O=C(Nc1ccc(-c2ccccc2)cc1)Nc1cccc(Cn2nc(Cl)c(N3CCNCC3)cc2=O)c1.O=C(O)C(F)(F)F`, the results for the Inhibition in test [1], in test [2] and in test [3] were 100%, 79% and 15%, respectively.

As to `CCNc1cc(C(=O)N[C@@H](Cc2ccccc2)[C@H](O)CNC(C)CC(C)C)c(F)c(N2CCCCS2(=O)=O)c1.O=CO` (stereo not given in full), the Inhibition was 95% in test [1], 66% in test [2] and 6% in test [3].

With `CCOc1cc(Br)c(C(C)NC(=O)c2ccccc2)cc1OCC` (stereo not given), the Inhibition in test [1] turned out to be 92%; in test [2] it was 10%; in test [3], 0%.

On to `CN(C)CCC1CCCc2ccc(NC(=O)Nc3ccc(-c4ccncc4)c4ccccc34)cc21.Cl` (stereo not given), for which the Inhibition amounted to 89% in test [1], 27% in test [2] and 34% in test [3].

For `N#Cc1ccc(N2CCN(Cc3cccc(-c4cccc(-c5nc6cc(C(F)(F)F)ccc6[nH]5)c4)c3)CC2)nc1.O=C(O)C(F)(F)F`, the Inhibition in test [1] is on record as 99%; in test [2] it was 50%; in test [3] it was 15%.

Consider `COc1ccc(CCNCCCCCCNCCc2ccc(OC)c(OC)c2Cl)c(Cl)c1OC.Cl`, for which the Inhibition in test [1] came out at 96%; in test [2] it was 0%; in test [3], 19%.

For `CC(=NNC(=N)N)C(=O)Nc1ccc(Cl)c(Cl)c1.O=S(=O)(O)O`, the Inhibition in test [1] is given as 100%; in test [2], 97%; in test [3], 0%.

For the compound `CCc1ccc(C2CCN(CCCCNC(=O)c3ccc(NC(=O)c4ccc(Cl)cc4)cc3)CC2)c(OC)c1`, the Inhibition in test [1] is 100%; in test [2] it was 80%; in test [3] it was 26%.

`CN(C)c1cccc2c1nc(-c1ccco1)n2CCNCc1ccccc1.O=C(O)C(F)(F)F`: the Inhibition was 98% in test [1], 97% in test [2] and 0% in test [3].

On to `C[C@H](NC(=O)c1c(CN2CCC(N3CCCCC3=O)CC2)c(-c2cccs2)nc2ccccc12)C1CCCCC1`, for which the Inhibition was determined as 91% in test [1], 73% in test [2] and 8% in test [3].
